Of roughly 7,900 targets only a part is listed; those with a hit were picked by preference. About 0.6% of all pairs of compound and target were hits.
Compound: NC(=O)Nc1cc(-c2cccc(F)c2)sc1C(=O)N[C@H]1CCCNC1
Assay: log2 fold change, soluble protein after heating vs DMSO (PISA); higher = thermal stabilisation; K562 cells, 10 uM, 30 min; active = over 0.2 and 3.5 SD of the protein, either way, in both replicates (recomputed)
In short: (§1)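 For each measurement, 10 μM compound was applied for 30 min to K562 cells at 2×10^6 cells/mL. Aliquots were heated for 3 min across 48°C-58°C, pooled, and extracted in PBS with 0.5% NP-40 at 4°C; the supernatant after 21,000xg for 90 min was soluble protein. This was quantified by TMTpro 16plex LC-MS/MS with channel sums equalised, and thermal stability was reported relative to control samples from duplicates, on a log2 fold-change scale.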

Sequence of UniProt Q7L2J0 (Q7L2J0 whole entry, looked up): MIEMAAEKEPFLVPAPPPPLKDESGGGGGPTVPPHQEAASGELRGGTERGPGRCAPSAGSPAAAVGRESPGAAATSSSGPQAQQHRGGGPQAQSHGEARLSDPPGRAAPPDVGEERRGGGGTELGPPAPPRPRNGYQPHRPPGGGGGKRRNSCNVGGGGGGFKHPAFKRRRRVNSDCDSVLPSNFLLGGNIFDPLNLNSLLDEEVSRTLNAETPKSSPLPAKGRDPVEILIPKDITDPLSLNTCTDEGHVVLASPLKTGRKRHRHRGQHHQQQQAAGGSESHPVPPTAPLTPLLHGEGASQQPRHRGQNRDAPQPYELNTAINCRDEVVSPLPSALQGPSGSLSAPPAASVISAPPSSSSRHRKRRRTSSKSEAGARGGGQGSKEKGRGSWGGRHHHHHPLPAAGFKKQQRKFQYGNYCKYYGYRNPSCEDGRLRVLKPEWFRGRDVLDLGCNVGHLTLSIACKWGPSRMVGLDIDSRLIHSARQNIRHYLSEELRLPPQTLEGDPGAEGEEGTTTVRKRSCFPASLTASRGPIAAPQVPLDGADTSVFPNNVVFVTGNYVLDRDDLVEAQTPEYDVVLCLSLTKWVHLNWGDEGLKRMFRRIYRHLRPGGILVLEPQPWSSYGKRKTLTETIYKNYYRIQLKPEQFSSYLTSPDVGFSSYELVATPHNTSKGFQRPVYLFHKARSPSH
Sequence of UniProt Q14681 (Q14681 whole entry, looked up): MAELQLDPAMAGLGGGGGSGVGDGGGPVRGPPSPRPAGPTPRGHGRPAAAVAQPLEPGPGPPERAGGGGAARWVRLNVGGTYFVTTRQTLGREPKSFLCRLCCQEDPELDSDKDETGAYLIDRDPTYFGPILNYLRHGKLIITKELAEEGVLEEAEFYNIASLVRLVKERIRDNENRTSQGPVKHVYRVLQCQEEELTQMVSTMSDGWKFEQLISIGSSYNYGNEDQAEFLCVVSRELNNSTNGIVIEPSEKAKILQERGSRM
Sequence of UniProt Q9UGP4 (Q9UGP4 whole entry, looked up): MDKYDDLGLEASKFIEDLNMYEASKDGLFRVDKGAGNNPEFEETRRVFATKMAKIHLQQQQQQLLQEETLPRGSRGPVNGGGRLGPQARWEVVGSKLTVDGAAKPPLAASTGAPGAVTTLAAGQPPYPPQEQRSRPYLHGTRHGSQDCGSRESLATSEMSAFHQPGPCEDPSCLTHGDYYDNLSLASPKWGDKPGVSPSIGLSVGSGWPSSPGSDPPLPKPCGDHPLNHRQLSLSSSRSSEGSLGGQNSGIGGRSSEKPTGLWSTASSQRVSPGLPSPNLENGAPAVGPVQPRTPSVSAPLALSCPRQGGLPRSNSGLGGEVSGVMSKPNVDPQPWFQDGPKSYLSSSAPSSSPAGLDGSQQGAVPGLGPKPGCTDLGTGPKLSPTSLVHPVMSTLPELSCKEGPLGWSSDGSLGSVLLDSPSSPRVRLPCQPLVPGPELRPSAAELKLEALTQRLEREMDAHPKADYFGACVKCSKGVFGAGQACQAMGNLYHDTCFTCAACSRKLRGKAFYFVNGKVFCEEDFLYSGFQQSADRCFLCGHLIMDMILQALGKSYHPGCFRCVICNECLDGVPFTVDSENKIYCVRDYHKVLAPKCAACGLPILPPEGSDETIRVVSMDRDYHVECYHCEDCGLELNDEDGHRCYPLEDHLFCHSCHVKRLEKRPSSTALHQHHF
Sequence of UniProt Q9BPX6 (Q9BPX6 whole entry, looked up): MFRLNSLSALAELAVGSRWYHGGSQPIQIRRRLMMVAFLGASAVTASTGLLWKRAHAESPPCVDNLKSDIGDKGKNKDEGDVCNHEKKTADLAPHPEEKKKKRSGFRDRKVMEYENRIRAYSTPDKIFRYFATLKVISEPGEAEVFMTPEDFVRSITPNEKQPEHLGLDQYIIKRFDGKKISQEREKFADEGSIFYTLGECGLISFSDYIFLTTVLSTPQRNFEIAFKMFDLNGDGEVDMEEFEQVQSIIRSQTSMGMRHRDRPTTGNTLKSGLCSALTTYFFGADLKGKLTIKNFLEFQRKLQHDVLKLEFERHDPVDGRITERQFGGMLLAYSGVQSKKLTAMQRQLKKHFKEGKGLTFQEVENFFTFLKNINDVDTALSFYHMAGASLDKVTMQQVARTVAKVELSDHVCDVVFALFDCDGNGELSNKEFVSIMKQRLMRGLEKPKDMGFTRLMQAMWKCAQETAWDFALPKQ
Sequence of UniProt P27448 (P27448 whole entry, looked up): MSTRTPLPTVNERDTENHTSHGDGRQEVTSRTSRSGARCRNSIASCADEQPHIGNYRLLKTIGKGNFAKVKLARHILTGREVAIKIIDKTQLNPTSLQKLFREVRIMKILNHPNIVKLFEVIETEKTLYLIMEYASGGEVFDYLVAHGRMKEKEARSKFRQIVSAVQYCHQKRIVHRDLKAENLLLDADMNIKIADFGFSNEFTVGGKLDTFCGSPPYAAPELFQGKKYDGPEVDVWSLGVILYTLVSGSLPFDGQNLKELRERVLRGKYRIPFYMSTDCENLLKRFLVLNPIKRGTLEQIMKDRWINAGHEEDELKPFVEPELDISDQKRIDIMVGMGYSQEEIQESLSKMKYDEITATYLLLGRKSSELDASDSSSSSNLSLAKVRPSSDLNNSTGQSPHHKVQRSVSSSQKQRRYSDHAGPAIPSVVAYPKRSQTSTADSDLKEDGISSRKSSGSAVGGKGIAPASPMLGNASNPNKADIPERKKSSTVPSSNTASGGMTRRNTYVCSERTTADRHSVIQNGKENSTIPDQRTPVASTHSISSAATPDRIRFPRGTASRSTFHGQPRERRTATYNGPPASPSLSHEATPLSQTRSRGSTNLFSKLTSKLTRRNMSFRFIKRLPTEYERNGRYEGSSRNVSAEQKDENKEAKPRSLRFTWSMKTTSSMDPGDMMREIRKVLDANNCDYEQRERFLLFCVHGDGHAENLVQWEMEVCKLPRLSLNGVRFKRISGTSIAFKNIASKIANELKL
Sequence of UniProt Q9Y383 (Q9Y383 whole entry, looked up): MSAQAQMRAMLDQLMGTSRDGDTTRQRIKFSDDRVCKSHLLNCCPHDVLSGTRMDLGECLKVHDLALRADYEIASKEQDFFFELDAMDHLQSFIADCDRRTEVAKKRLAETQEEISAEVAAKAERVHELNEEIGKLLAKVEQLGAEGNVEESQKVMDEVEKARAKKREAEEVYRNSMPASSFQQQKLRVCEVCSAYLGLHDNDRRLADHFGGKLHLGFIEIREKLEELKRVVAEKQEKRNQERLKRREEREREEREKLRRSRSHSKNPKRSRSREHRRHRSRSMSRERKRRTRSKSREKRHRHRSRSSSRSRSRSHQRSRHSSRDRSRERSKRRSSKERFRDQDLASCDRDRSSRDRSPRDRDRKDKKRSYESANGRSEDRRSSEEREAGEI
Sequence of UniProt Q5XKP0 (Q5XKP0 whole entry, looked up): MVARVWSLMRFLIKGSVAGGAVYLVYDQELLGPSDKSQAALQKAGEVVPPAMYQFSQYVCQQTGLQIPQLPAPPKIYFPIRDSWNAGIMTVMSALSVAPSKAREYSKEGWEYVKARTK
Sequence of UniProt Q14974 (Q14974 whole entry, looked up): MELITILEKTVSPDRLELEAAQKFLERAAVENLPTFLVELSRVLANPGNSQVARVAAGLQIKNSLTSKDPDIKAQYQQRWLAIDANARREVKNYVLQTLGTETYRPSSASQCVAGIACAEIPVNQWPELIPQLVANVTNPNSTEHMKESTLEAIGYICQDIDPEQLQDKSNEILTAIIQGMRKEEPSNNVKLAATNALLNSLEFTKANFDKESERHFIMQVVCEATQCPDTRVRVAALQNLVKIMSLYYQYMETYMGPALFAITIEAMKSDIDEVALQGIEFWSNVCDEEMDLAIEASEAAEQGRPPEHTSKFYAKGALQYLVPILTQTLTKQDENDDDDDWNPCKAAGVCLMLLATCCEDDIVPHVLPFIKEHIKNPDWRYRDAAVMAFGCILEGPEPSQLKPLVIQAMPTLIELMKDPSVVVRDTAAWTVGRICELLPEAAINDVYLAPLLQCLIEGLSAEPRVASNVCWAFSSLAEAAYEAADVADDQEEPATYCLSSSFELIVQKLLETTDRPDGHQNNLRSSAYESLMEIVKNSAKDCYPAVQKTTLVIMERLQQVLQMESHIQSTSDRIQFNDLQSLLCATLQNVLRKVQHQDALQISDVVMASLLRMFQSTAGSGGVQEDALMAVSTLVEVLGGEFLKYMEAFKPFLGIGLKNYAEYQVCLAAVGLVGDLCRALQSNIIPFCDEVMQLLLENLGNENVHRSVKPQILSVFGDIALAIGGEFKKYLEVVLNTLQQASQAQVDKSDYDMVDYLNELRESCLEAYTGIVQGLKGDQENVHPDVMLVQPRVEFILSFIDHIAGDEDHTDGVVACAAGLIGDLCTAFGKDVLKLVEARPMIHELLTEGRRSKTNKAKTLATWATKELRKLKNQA
Sequence of UniProt Q16891 (Q16891 whole entry, looked up): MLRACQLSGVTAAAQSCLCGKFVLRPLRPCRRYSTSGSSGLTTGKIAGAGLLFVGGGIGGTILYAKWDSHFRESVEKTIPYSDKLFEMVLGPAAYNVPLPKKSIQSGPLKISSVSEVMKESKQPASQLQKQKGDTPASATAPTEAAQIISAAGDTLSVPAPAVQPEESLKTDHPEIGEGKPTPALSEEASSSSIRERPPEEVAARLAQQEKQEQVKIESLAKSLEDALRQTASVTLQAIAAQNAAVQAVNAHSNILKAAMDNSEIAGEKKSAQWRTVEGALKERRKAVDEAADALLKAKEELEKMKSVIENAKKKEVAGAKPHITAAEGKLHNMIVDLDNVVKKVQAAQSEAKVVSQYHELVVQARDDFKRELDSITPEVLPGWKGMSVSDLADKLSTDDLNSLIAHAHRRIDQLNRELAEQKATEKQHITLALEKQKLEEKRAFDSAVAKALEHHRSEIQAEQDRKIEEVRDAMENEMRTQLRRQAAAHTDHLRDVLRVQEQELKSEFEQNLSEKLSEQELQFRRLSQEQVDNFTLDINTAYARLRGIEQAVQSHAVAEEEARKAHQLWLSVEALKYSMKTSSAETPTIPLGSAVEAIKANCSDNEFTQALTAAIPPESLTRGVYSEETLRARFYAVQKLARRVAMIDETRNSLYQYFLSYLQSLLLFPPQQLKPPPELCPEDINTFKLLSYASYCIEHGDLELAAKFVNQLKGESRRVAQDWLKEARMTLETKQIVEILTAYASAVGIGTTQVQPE

log2 fold change, inactive:
KRAS isoform 2 (UniProt P01116) -0.07, LEMD3 (UniProt Q9Y2U8) -0.206, LIMD1 (UniProt Q9UGP4) 0.009, LMF2 (UniProt Q9BU23) -0.008, IPO13 (UniProt O94829) 0.051, LNPEP (UniProt Q9UIQ6) 0.037, MAGOHB (UniProt Q96A72) -0.081, MAP3K7 (UniProt O43318) -0.162, KPNB1 (UniProt Q14974) 0.025, MAPK12 (UniProt P53778) -0.076, MEPCE (UniProt Q7L2J0) -0.085, ILF2 (UniProt Q12905) -0.02, MAPKAPK3 (UniProt Q16644) 0.147, MCL1 (UniProt Q07820) -0.074, MDN1 (UniProt Q9NU22) -0.002, MAP3K4 isoform 2 (UniProt Q9Y6R4) 0.036, MAP2K2 (UniProt P36507) 0, KCTD2 (UniProt Q14681) -0.524, MARK3 (UniProt P27448) -0.125, LUC7L2 (UniProt Q9Y383) -0.221, LMNB1 (UniProt P20700) 0.094, MICOS13 (UniProt Q5XKP0) -0.018, IMMT isoform 2 (UniProt Q16891) 0, KEAP1 (UniProt Q14145) 0.007, MAGI1 (UniProt Q96QZ7) -0.069, MGST3 (UniProt O14880) -0.04, MICU1 isoform 3 (UniProt Q9BPX6) -0.048, MAP4 (UniProt E7EVA0) 0.162, LNPK (UniProt Q9C0E8) 0.011, KIF1B isoform 4 (UniProt O60333) 0.043, LIAS (UniProt O43766) -0.079, MAPK8 isoform 3 (UniProt P45983) -0.05, MFGE8 (UniProt Q08431) -0.163, KHDC4 (UniProt Q7Z7F0) -0.017, LUC7L3 (UniProt O95232) -0.203, LTN1 isoform 3 (UniProt O94822) 0.024, LPCAT3 (UniProt Q6P1A2) -0.074, LMBRD2 (UniProt Q68DH5) 0.028, KPNA6 (UniProt O60684) 0.01

Compound: NC(=O)c1cnc(N[C@@H]2CCCC[C@@H]2N)nc1Nc1cccc(-n2nccn2)c1
Assay: as above
In short: as §1

log2 fold change, inactive:
KRAS isoform 2 (UniProt P01116) 0.039, LEMD3 (UniProt Q9Y2U8) -0.029, LIMD1 (UniProt Q9UGP4) 0.005, LMF2 (UniProt Q9BU23) -0.001, IPO13 (UniProt O94829) -0.101, LNPEP (UniProt Q9UIQ6) 0.011, MAGOHB (UniProt Q96A72) 0.177, MAP3K7 (UniProt O43318) 0.033, KPNB1 (UniProt Q14974) -0.087, MAPK12 (UniProt P53778) -0.095, MEPCE (UniProt Q7L2J0) -0.152, ILF2 (UniProt Q12905) 0.024, MAPKAPK3 (UniProt Q16644) -0.024, MCL1 (UniProt Q07820) -0.33, MDN1 (UniProt Q9NU22) -0.087, MAP3K4 isoform 2 (UniProt Q9Y6R4) -0.025, MAP2K2 (UniProt P36507) -0.042, KCTD2 (UniProt Q14681) -0.195, MARK3 (UniProt P27448) -0.181, LUC7L2 (UniProt Q9Y383) -0.025, LMNB1 (UniProt P20700) -0.073, MICOS13 (UniProt Q5XKP0) -0.023, IMMT isoform 2 (UniProt Q16891) -0.045, KEAP1 (UniProt Q14145) -0.027, MAGI1 (UniProt Q96QZ7) -0.042, MGST3 (UniProt O14880) -0.07, MICU1 isoform 3 (UniProt Q9BPX6) -0.022, MAP4 (UniProt E7EVA0) 0.165, LNPK (UniProt Q9C0E8) 0.01, KIF1B isoform 4 (UniProt O60333) -0.059, LIAS (UniProt O43766) 0.014, MAPK8 isoform 3 (UniProt P45983) -0.02, MFGE8 (UniProt Q08431) -0.058, KHDC4 (UniProt Q7Z7F0) -0.003, LUC7L3 (UniProt O95232) -0.017, LTN1 isoform 3 (UniProt O94822) -0.079, LPCAT3 (UniProt Q6P1A2) -0.105, LMBRD2 (UniProt Q68DH5) 0.044, KPNA6 (UniProt O60684) -0.007
